# In PubChem BioAssay (NCI):
# About 83,000 compounds went through this panel and 20% of them were active in at least one assay; those are over-represented in the sample as a whole.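 96-well plates, one dose, 48 hours. Percent growth reported; active if below 10.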 A number with no mark means an inactive call. Calls of active or inactive are those of the source.
# How the values were obtained:
# Assay in all cases: NCI-60 one-dose screen, 48 h (100 = growth as untreated, 0 = no growth, -100 = all killed)
# Settings in all cases: 10 µM unless noted
# T-47D breast = test system: T-47D breast
# BT-549 breast = test system: BT-549 breast
# MDA-MB-435 melanoma = test system: MDA-MB-435 melanoma
# SW-620 colon = test system: SW-620 colon
# MCF7 breast = test system: MCF7 breast
# HCT-116 colon = test system: HCT-116 colon
# HCC-2998 colon = test system: HCC-2998 colon
# KM12 colon = test system: KM12 colon
SMILES,growth (T-47D breast),growth (BT-549 breast),growth (MDA-MB-435 melanoma),growth (SW-620 colon),growth (MCF7 breast),growth (HCT-116 colon),growth (HCC-2998 colon),growth (KM12 colon)
O=C(c1ccccc1O)N1CCCC1,95.6%,88.9%,103%,100%,90.6%,88.5%,101%,107%
CCCCc1ccc2nc(NC(=O)OC)[nH]c2c1,76.8%,31.1%,0.507% (active),14.4%,12.8%,7.36% (active),-43.3% (active),-12.2% (active)
CCOC(=O)c1ccc(Nc2sc(C(=O)c3ccc(Br)cc3)c(N)c2C#N)cc1,28%,50.9%,-61.9% (active),25.6%,9% (active),26.9%,66.1%,21.7%
CCCCCCCCCCCCCCCCOc1ccccc1NC(=O)CC(C)=O,111%,90.9%,102%,110%,91.9%,97.5%,104%,94.5%
COc1cc(OC)c2cc(C(=O)c3ccc(C#N)cc3)c(=O)oc2c1,88.2%,87.3%,94.6%,106%,97.1%,92.1%,107%,97.5%
CCC(=O)Oc1c(C)cc(O)c2ccccc12,79.5%,82.1%,95.7%,103%,93.3%,70%,106%,88.6%
CN(C)Cc1ccccn1,102%,101%,103%,103%,97%,99.8%,119%,111%
Cc1ccnc(Nc2nc3ccccc3[nH]2)n1,86.5%,112%,107%,99.3%,98.8%,103%,112%,118%
CCOc1ccc(C(=O)O)cc1,100%,96.7%,104%,99.7%,94%,99%,104%,112%
Cc1c(-c2ccc(C3CCCCC3)cc2)nc2ccc(F)cc2c1C(=O)O,66.1%,65.2%,34.5%,30.6%,27%,24.8%,49.9%,32%
CCCCNc1ccc(-c2ccc(NCCCC)cc2)cc1,45.9%,31.1%,40.8%,78.6%,34.3%,55.3%,94.7%,56.9%
COc1ccc(Nc2cc(Cl)ccc2C(=O)O)cn1,110%,122%,122%,103%,98.4%,102%,110%,99.2%
O=S(=O)(OCCOS(=O)(=O)c1ccccc1)c1ccccc1,105%,86.4%,107%,102%,88%,87.4%,72.8%,101%
COC1C(=O)CCC2(CO2)C1(O)C1(C)OC1CCC(C)C (stereo not drawn),81.2%,77.4%,63.8%,60.5%,69.1%,52.5%,76.4%,74%
CC(C)c1ccc(C(=O)OCCCl)cc1,91.1%,100%,95.9%,106%,92.6%,82.4%,98.9%,115%
Cc1[nH]n(-c2ccccc2)c(=O)c1C=NC(=S)C(N)=S,102%,108%,109%,104%,100%,89.5%,102%,103%
Cc1ccc2[nH]c3ccccc3c2c1,93%,102%,101%,101%,104%,98.3%,100%,101%
O=C(c1ccc(Cl)cc1)N1CCCCC1,91.5%,105%,101%,99.8%,92.9%,99.9%,107%,106%

SMILES,growth (T-47D breast),growth (BT-549 breast),growth (MDA-MB-435 melanoma),growth (SW-620 colon),growth (MCF7 breast),growth (HCT-116 colon),growth (HCC-2998 colon),growth (KM12 colon)
C[n+]1c(/C=C\C=C\N2CCCCC2)sc2ccccc21,5.32% (active),1.35% (active),-1.72% (active),12.5%,4.75% (active),-24.5% (active),14%,-11% (active)
Cc1ccc(C)c(CN(C)C)c1O,120%,99.2%,109%,97.1%,102%,112%,102%,97.4%
CCOC(OCC)C(=O)c1ccccc1,103%,101%,109%,92.3%,94.4%,108%,112%,99.4%
CN(C)CCOC(=O)Nc1ccc(Cc2ccc(NC(=O)OCCN(C)C)cc2)cc1,105% [100 µM],68.3% [100 µM],76.4% [100 µM],85.8% [100 µM],44.9% [100 µM],36.5% [100 µM],46.2% [100 µM],78.8% [100 µM]
CCCCN(C=S)CCCC,81%,97.4%,105%,96.4%,87.6%,98.9%,102%,102%
Nc1c(O)c(S(=O)(=O)O)c(O)c2c1C(=O)c1ccccc1C2=O,23.5%,40%,21.3%,15.6%,13.8%,7.87% (active),31.8%,5.95% (active)
COC1OC(COC(C)=O)C(OC(C)=O)C(OC(C)=O)C1OC(C)=O (stereo not drawn),91.7%,101%,105%,109%,93%,87.4%,101%,106%
CS(=O)CC(=N\O)/C(CS(C)=O)=N\O (stereo not drawn),108%,106%,106%,101%,90.7%,102%,105%,102%
OCCNc1ccccc1,98.7%,97.4%,107%,108%,97.1%,89.9%,105%,101%
COc1ccc(C(=O)C(=O)c2ccccc2)cc1,104%,112%,95.1%,100%,103%,105%,104%,102%
O=C(O)C1CSC(c2ccccc2)N1 (stereo not drawn),101%,104%,108%,95.2%,91.5%,101%,103%,101%
Nc1ccc2c(c1)Cc1cc(N)c(N)cc1-2,84.4%,104%,104%,100%,73.3%,95.8%,110%,94.3%
CCOc1ccc2c(c1)c(C)cc(C)[n+]2CC,69.5%,33.8%,73.9%,84%,72.3%,54.5%,82.9%,17.6%
Nc1nc(Cl)cc(Cl)n1,82%,102%,111%,109%,90.3%,90.1%,114%,106%
N#C/C(=C\c1ccc2c(c1)OCO2)c1ccccc1,61.4%,65.2%,-1.53% (active),41.4%,53%,53.3%,76.4%,42.8%
CN(C(=S)S(=O)(=O)C12CC3CC(CC(C3)C1)C2)c1ccccc1,87.1%,123%,98.8%,69.7%,99.4%,93.5%,104%,109%
CC(C)N1CC(=O)N2CSCC2C1=O (stereo not drawn),108%,110%,105%,102%,98.7%,112%,102%,98%
CSc1nsc(N)n1,98.8%,100%,102%,92.9%,95.8%,104%,106%,101%
